Assay [1] is described as follows: HepG2 liver cancer cell viability effects, profiling panel, resazurin fluorescence, 24 h, PK04 Diversity Set (AID 1172). Conditions: higher = more signal. A general note: Alamar Blue is a resazurin reagent that responds to reducing activity.
Assay [2] in a line: basal S. cerevisiae growth modulation, no modifier, primary screen, OD600, strain BY4716, 24 h, basal condition (AID 1173). Particulars: OD600, 24 h, higher = more signal, called active from +8 up or from −8 down.
The nature of assay [3]: MM1S myeloma cell viability, profiling panel, resazurin fluorescence, basal, 24 h, PK04 Diversity Set (AID 1174).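 Further: MM1S multiple myeloma cell line.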 Particulars: higher = more signal, called active from +8 up or from −8 down.
Assay [4] addresses Dihydroorotate dehydrogenase (quinone), mitochondrial (Plasmodium falciparum (isolate 3D7)) (UniProt Q08210). The assay can be described thus: PfDHODH enzyme inhibitors, primary screen, biochemical, C-terminal His tag, absorbance 600 nm (AID 1175).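 Further: recombinant parasite enzyme with a five histidine tag at its C terminus.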 Conditions: DCIP absorbance 600 nm, higher = more signal, called active from +8 up or from −8 down.
A short description of assay [5]: P. aeruginosa biofilm formation inhibitors, primary screen, strain PAO1, LB-PBS medium, absorbance 600 nm (AID 1176). Conditions: P. aeruginosa PAO1 growth/biofilm, A600, 12 h; higher = more signal.
Assay [6] can be described thus: S. cerevisiae RM11-1a growth modifiers, primary screen, strain RM11-1a, OD600, basal, 24 h (AID 1177).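 Further: cultures grown under basal conditions with no added stressor.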 Conditions: OD600, 24 h, higher = more signal, called active from +8 up or from −8 down.
A short description of assay [7]: E. coli acrAB mutant growth effects, primary screen, E. coli filamentation inducers, strain DRC39, OD650, 24 h (AID 1178).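 Further: growth measured as culture turbidity by optical density at 650 nm.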 Conditions: higher = more signal, called active from +8 up or from −8 down.
The nature of assay [8]: E. coli acrAB mutant growth effects, primary screen, E. coli filamentation inducers, strain DRC39, OD650, 48 h (AID 1179).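 Further: screen aims at cell division blockers that make cells filament.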 Conditions: E. coli DRC39 delta-acrAB growth, higher = more signal, called active from +8 up or from −8 down.
The nature of assay [9]: RPMI8226 myeloma cell viability, profiling panel, resazurin fluorescence, basal, 24 h, PK04 Diversity Set (AID 1180).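 Further: RPMI8826 multiple myeloma cell line at 5000 cells per well.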 Conditions: higher = more signal.
For assay [10], the target named is E3 ubiquitin-protein ligase XIAP (Homo sapiens) (UniProt P98170). The assay can be described thus: XIAP binders, primary screen, biophysical, small-molecule microarray, fluorescence 635 nm (AID 1181).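 Further: score merges 667 nm emission and signal to noise over triplicate slides.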 Particulars: small-molecule microarray binding, higher = more signal.
Assay [11] concerns XIP peptide (Xip251-270) binding. The assay can be described thus: small-molecule binders of XIP peptide, primary screen, biochemical, small-molecule microarray, fluorescence 635/667 nm, 0.1 µg/mL protein (AID 1182). Particulars: fluorescent protein binding, 635 nm, higher = more signal, called active from +8 up or from −8 down.
Another assay relates to XIP peptide (Xip251-270). The assay can be described thus: small-molecule binders of XIP peptide, primary screen, biochemical, small-molecule microarray, fluorescence 635/667 nm, 0.5 µg/mL protein (AID 1183). Conditions: small-molecule microarray binding, fluorescence 635 nm; higher = more signal.
The nature of assay [12]: Plasmodium falciparum growth inhibition, primary screen, strain 3D7, DAPI fluorescence, 100 nL (AID 1184).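 Further: parasites grown inside human red blood cells in medium with human serum.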 Particulars: P. falciparum 3D7 growth, 3 d, higher = more signal.
Assay [13] deals with Homeobox protein Hox-A13 (Mus musculus) (UniProt Q62424). The assay can be described thus: inhibitors of HoxA13-DNA binding, primary screen, biochemical, fluorescence polarization, labeled oligonucleotide (AID 1185). Conditions: 15 min, higher = more signal, called active from +8 up or from −8 down. (Fluorescence polarisation rises when a labelled molecule tumbles more slowly, as on binding a larger partner.)

Assay [14] in a line: inhibitors of hydroxyurea-induced Chk1 phosphorylation, primary screen, imaging, HeLa, phospho-Chk1 antibody, percent positive cells (AID 1186). Particulars: hydroxyurea-induced phospho-Chk1 immunofluorescence imaging, higher = more signal.
Assay [15] can be described thus: inhibitors of hydroxyurea-induced Chk1 phosphorylation, primary screen, imaging, HeLa, phospho-Chk1 nuclear intensity (AID 1187). Particulars: hydroxyurea-induced phospho-Chk1 immunofluorescence imaging, higher = more signal.

Each structure is given as a SMILES string. Calls of active or inactive are those of the source. Unless noted, how the calls were made is not given here.

Dihydroorotate dehydrogenase (quinone), mitochondrial (Plasmodium falciparum (isolate 3D7)), sequence (Q08210 whole entry, looked up): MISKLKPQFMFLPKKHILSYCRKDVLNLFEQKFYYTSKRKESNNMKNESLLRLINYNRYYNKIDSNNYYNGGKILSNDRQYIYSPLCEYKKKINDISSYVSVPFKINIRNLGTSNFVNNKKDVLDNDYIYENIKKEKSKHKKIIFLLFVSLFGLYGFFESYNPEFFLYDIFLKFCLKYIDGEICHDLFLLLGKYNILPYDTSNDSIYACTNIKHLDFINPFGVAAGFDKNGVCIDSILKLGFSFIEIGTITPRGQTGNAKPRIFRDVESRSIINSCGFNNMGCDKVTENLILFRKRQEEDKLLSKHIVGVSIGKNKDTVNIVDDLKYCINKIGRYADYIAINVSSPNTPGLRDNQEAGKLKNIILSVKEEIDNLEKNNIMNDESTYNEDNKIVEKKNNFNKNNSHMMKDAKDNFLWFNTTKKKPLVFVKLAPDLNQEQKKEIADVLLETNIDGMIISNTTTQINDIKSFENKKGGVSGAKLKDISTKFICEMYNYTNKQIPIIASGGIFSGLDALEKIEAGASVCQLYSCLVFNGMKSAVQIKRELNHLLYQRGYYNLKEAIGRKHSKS
E3 ubiquitin-protein ligase XIAP (Homo sapiens), sequence (P98170 whole entry, looked up): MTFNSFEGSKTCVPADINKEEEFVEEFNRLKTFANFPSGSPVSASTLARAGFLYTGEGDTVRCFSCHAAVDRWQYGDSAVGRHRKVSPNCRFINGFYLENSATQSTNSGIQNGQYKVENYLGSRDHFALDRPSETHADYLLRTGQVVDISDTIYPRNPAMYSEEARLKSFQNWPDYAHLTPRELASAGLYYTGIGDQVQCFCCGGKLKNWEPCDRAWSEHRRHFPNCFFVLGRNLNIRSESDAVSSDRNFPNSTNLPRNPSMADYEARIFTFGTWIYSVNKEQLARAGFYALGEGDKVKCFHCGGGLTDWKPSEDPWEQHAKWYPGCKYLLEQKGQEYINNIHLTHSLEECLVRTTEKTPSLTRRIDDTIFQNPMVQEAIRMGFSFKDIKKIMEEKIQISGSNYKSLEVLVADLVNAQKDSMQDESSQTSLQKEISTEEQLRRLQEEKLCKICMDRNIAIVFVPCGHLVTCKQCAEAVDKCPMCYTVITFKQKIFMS
Homeobox protein Hox-A13 (Mus musculus), sequence (Q62424 whole entry, looked up): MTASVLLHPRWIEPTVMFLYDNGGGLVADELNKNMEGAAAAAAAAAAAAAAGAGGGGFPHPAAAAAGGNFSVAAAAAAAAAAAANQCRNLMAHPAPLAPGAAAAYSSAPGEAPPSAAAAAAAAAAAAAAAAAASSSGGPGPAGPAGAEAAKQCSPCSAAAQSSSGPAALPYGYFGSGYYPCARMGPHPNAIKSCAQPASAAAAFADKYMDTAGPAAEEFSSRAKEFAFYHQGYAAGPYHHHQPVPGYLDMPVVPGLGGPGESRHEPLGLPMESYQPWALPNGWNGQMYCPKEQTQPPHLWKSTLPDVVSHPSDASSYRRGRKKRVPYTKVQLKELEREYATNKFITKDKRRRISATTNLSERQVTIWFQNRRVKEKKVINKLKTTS

Consider `O=C1N(CCS(=O)(=O)c2ccccc2)c2ccccc2[C@H]2OC(c3ccc(OCCCO)cc3)=N[C@@]12CCS(=O)(=O)c1ccccc1`, for which the z-score was 0.248 in assay [1]; 2.94 (inactive) in [2]; 0.685 (inactive) in assay [3]; 0.591 (inactive) in assay [5]; 3.96 (inactive) in [6]; 2.37 (inactive) in [7]. In addition, the z-score in [8] was 1.04 (inactive); in [9] it was 0.488; in [12], -2.05; in assay [13], 0.758 (inactive); in assay [14] it was 0.109 (inactive); in assay [15], 0.545 (inactive). Moreover, the composite z-score in assay [4] is 0.761 (inactive); in assay [10], 0.0197; in assay [11], 2.51 (inactive); with XIP peptide (Xip251-270), 0.776.
Consider `CCN(CC)c1ccc(N2CC=CC34O[C@@H]5/C=C\CCCOC(=O)C5[C@H]3C(=O)N(CCCCCO)[C@@H]4C2=O)cc1` (some centres undefined), for which the z-score was -0.162 in assay [1]; -0.606 (inactive) in assay [2]; 0.361 (inactive) in [3]; -0.553 (inactive) in assay [5]; -0.27 (inactive) in assay [6]; -0.388 (inactive) in assay [7]. The z-score is -0.241 (inactive) in [8]; 0.681 in [9]; 1.98 in assay [12]; -5.15 (inactive) in assay [13]; -0.0764 (inactive) in assay [14]; 0.34 (inactive) in assay [15]. The composite z-score in assay [4] is -0.706 (inactive); in assay [10], -0.0264; in assay [11], -0.0261 (inactive); in the assay with XIP peptide (Xip251-270), 0.0595.
As to `CCOC(=O)C1=CC[C@@H](c2ccc(N(CC)CC)cc2)N(S(=O)(=O)c2ccc(C)cc2)[C@H]1c1ccc([N+](=O)[O-])cc1`, the z-score is -0.407 in assay [1]; -0.0341 (inactive) in [2]; -0.095 (inactive) in assay [3]; 0.698 (inactive) in assay [5]; -0.101 (inactive) in assay [6]; -0.19 (inactive) in assay [7]. The z-score in assay [8] is -0.0619 (inactive); in [9], -1.06; in assay [12], -2.1; in [13], -1.99 (inactive); in [14], 0.0638 (inactive); in assay [15] it was -0.244 (inactive). Moreover, the composite z-score in assay [4] is -0.719 (inactive); in assay [10], -0.0143; in assay [11] it was 0.326 (inactive); in the assay on XIP peptide (Xip251-270) it was 0.357.
As for `CC(C)(C)N1CC=CC23O[C@@H]4C=CCCOC(=O)C4[C@H]2C(=O)N(CCCO)[C@@H]3C1=O` (some centres undefined), the z-score in assay [1] was -0.884; in [2] it was -0.434 (inactive); in [3] it was -1.12 (inactive); in assay [5], -0.193 (inactive); in assay [6], 0.605 (inactive); in [7] it was -1.23 (inactive). Besides, the z-score in [8] was -1.27 (inactive); in assay [9] it was -1.15; in assay [12], -1.75; in assay [13], -5.86 (inactive); in [14], -0.0977 (inactive); in assay [15] it was -0.102 (inactive). Moreover, the composite z-score in assay [4] is -3.53 (inactive); in [10], -0.263; in assay [11], -0.508 (inactive); in the assay on XIP peptide (Xip251-270) it was -1.18.
`CCCCC(O)C1C=CC2C(=O)N(Cc3ccccc3)C(=O)C2N1n1cnnc1` (centres undefined): the z-score is -1.23 in assay [1]; 0.0393 (inactive) in assay [2]; -0.748 (inactive) in assay [3]; 0.148 (inactive) in assay [5]; -0.601 (inactive) in [6]; -0.395 (inactive) in assay [7]. Moreover, the z-score in assay [8] was -0.436 (inactive); in assay [9], -0.409; in assay [12], -1.33; in [13] it was -1.62 (inactive); in assay [14], 0.737 (inactive); in assay [15], 0.0163 (inactive). Besides, the composite z-score is 0.504 (inactive) in assay [4], 0.0937 in [10], 0.506 (inactive) in [11] and 0.856 in the assay on XIP peptide (Xip251-270).
Consider `[N-]=[N+]=NCc1ccccc1C[C@]1(C(=O)NCCN2CCOCC2)N=C(c2ccc(OCCCO)cc2)O[C@H]1c1ccccc1`, for which the z-score in [1] is 0.383; in assay [2], -2 (inactive); in [3], -0.0784 (inactive); in assay [5], 0.193 (inactive); in assay [6], -0.65 (inactive); in [7], 1.24 (inactive). Further, the z-score is 0.535 (inactive) in [8]; 0.166 in assay [9]; -2.42 in assay [12]; -6.23 (inactive) in assay [13]; 0.0479 (inactive) in assay [14]; 0.228 (inactive) in assay [15]. In addition, the composite z-score in [4] was -0.603 (inactive); in assay [10], 0.131; in assay [11] it was 0.786 (inactive); in the assay on XIP peptide (Xip251-270) it was 0.817.
As to `COc1cc(C(O)C2C=CC3C(=O)N(C)C(=O)C3N2NC(=O)OC(C)(C)C)cc(OC)c1OC` (centres undefined), the z-score in assay [1] is -1.22; in [2], 1.74 (inactive); in assay [3], -0.976 (inactive); in assay [5] it was 0.847 (inactive); in [6], 0.796 (inactive); in assay [7], -1.01 (inactive). Besides, the z-score in assay [8] was -0.503 (inactive); in assay [9] it was -1.24; in [12], -0.361; in [13], -1.27 (inactive); in assay [14], 0.873 (inactive); in assay [15] it was 0.571 (inactive). In addition, the composite z-score is 0.0277 (inactive) in assay [4], 0.085 in [10], 1.56 (inactive) in [11] and 0.157 in the assay with XIP peptide (Xip251-270).
As for `COCCOC(=O)N1C(=O)[C@@]2(c3ccccc31)[C@H](c1ccccc1OCCO)N1[C@H](c3ccccc3)[C@H](c3ccccc3)OC(=O)[C@H]1[C@@H]2C(=O)N1CCc2cc(OC)c(OC)cc2C1`, the z-score was -0.413 in [1]; 1.99 (inactive) in [2]; 0.181 (inactive) in [3]; 1.96 (inactive) in [5]; 3.06 (inactive) in assay [6]; -1.29 (inactive) in assay [7]. For the same compound, the z-score in [8] is -1.3 (inactive); in assay [9], 0.186; in [12], -2.46; in assay [13], -2.43 (inactive); in assay [14] it was -0.453 (inactive); in assay [15], -0.193 (inactive). The composite z-score in assay [4] is 0.301 (inactive); in [10], -0.146; in assay [11], 0.159 (inactive); in the assay on XIP peptide (Xip251-270), 0.84.
For `CCCC=C(CCC)[C@@H](NS(=O)(=O)CC)c1ccccc1`, the z-score in [1] was 0.281; in [2], 1.32 (inactive); in assay [3] it was -0.364 (inactive); in assay [5], 0.302 (inactive); in assay [6] it was 0.462 (inactive); in assay [7], -1.1 (inactive). Besides, the z-score in assay [8] is -0.0887 (inactive); in assay [9] it was -0.745; in [12], -0.977; in assay [13], -0.298 (inactive); in assay [14] it was 0.304 (inactive); in [15], 0.408 (inactive). For the same compound, the composite z-score is -0.317 (inactive) in assay [4], 0.23 in assay [10], -0.255 (inactive) in assay [11] and 0.52 with XIP peptide (Xip251-270).

For the origin of these results see PubChem BioAssay.
